Only a selection was taken, and hits are over-represented in it overall.
Vaccinia pol inh: blocks vaccinia virus processive DNA synthesis; AID 493162; 46,000 tested, 0.94% active; in vitro processive DNA synthesis, absorbance read-out; hits give low values; normalized absorbance, % (test concentration not listed); in the data active = normalized absorbance mostly below about 85%, no sharp cut-off; inactive = mostly above about 86%
Each line names hits and unclear results; the compound was inactive in the other large screens.

CN(C)c1ccc(C(=C2C=CC(=[N+](C)C)C=C2)c2ccc(N(C)C)cc2)cc1	Vaccinia pol inh 49
Nc1sc2c(c1C(=O)c1ccccc1)CCCC2	none
CS(=O)(=O)N1CCN=C1SCc1ccc(Cl)c(Cl)c1	Vaccinia pol inh 56.1
O=S(=O)(c1ccc(F)cc1)N1CCN=C1SCc1ccc(F)cc1	none
NC(CSCc1ccccc1Cl)C(=O)O (configuration not stated)	none
Cc1ccccc1S(=O)(=O)Cc1ccc(C(=O)N2CCc3ccccc32)o1	none
O=C(CSc1nc2ccccc2s1)Nc1ccncc1	none
C=CCn1c(SCc2ccc(C#N)cc2Cl)nnc1-c1cccc(OC)c1	none
O=C(c1ccc(F)cc1)c1cn(-c2ccc(F)c(Cl)c2)nn1	none
O=C(O)c1ccccc1SCC(=O)N1CCCC1	none
O=C1c2ccccc2-c2onc3c(Br)cc(N4CCCCC4)c1c23	Vaccinia pol inh 73.3
Cc1ccc2c(Sc3ccc(Cl)cc3)c(C(=O)O)[nH]c2c1	Vaccinia pol inh 57
CC(C)OC(=O)CSc1ncnc2scc(-c3ccccc3)c12	none
COc1ccc(C2C(C#N)=C(C)NC(C)=C2C(=O)Nc2ccccc2)cc1 (configuration not stated)	none
O=C(O)c1ccc(Oc2ccc(Cl)c(F)c2)cc1	none
CC(C)c1ccc([C@@H]2Nc3ccc(C(=O)O)cc3[C@@H]3C=CC[C@@H]32)cc1	Vaccinia pol inh 23
Oc1ccc(Cl)cc1Sc1cc(Cl)ccc1O	Vaccinia pol inh 77.2
CCOc1ccccc1C(=O)NC1CCCCCC1	none
COc1ccc(CSC2=C(C#N)C(=O)NC3(CCCCC3)S2)cc1	Vaccinia pol inh 71
CCC(C)OC(=O)C1CC=CCC1C(=O)Nc1cccc(Br)c1 (configuration not stated)	none
COc1ccccc1-c1nnc(-c2ccccc2O)o1	none
COC(CNC(=O)c1ccc2c(Cl)c3c(nc2c1)CCCC3)OC	none
O=C(NCCc1ccccc1)c1cc2ccccn2n1	none
CN(C(=O)COc1ccc(Br)cc1)C1CCS(=O)(=O)C1 (configuration not stated)	none
CC(=O)Nc1sc2c(c1CN1CCCCC1)CCCC2	none
Cc1ccc(-c2c(O)c3cc(C)c(C)cc3c3oc(=O)sc23)cc1	none
O=C(/C=C/c1cccs1)N(C1CC1)C1(C(=O)Nc2ccccc2)CCCC1	none
COc1ccc(-c2nnco2)cc1	none
Cc1cc(C)c(C(=O)Cn2c(=S)[nH]c3ccccc32)c(C)c1	none
O=C1/C(=C/c2ccco2)CC(c2ccccc2)C/C1=C\c1ccco1 (configuration not stated)	none
O=C1/C(=C/c2ccco2)CC/C1=C\c1ccco1	Vaccinia pol inh 24.2
CCC(=O)NC(=S)Nc1cc(-c2nc3ccccc3o2)ccc1OC	none
CC(=O)NC(=S)Nc1nc2ccccc2n1C(C)=O	none
Cc1cc(C)n(CCc2nc3c4ccccc4nc(=S)n3[nH]2)n1	none
CCOC(=O)c1c(-c2ccccc2)csc1N	none
CN1C2CCC1CC(NC(=O)CSc1ccc(F)cc1)C2 (configuration not stated)	none
Oc1ccc(Br)cc1C=NCC1CCCO1 (configuration not stated)	Vaccinia pol inh 75
CCn1cc(C(=O)NN)c(=O)c2cc(F)c(N3CCCC3)cc21	none
COC(=O)COc1cc2occ(-c3csc(C)n3)c(=O)c2cc1C	none
CCC1CCCCN1C(=O)C1=CC(c2ccc(OC)cc2)=NS(=O)(=O)N1C (configuration not stated)	none
CC(C1CC1)N(C(=O)c1ccc(N)cc1)c1ccccc1 (configuration not stated)	none
FC(F)(F)Oc1ccc(Nc2n[nH]c(=S)s2)cc1	none
O=C1Nc2ccccc2/C1=C/C(=O)c1ccccc1	none
CCSC1=NCCN1S(=O)(=O)c1ccccc1	none
COc1ccc2cc3cc(C(=O)NCCN(C)C)oc3nc2c1	Vaccinia pol inh 40
CN(Cc1ccccc1)C(=O)CNc1ccc(Br)cc1	none
Oc1ccc(Br)cc1C=NCc1ccccc1	none
CC(Nc1cc(C)ccn1)=C(C#N)C#N	Vaccinia pol inh 63
Nc1sc(-c2ccccc2)c(Cc2ccccc2)c1C(=O)O	Vaccinia pol inh 90
O=C(O)CCC(=O)Nc1cccc(O)c1	none
CC1CCCC(C)N1C(=O)COC(=O)c1ccc(C(F)(F)F)cc1 (configuration not stated)	none
CCOC(=O)[C@@H]1Nc2ccc(C(=O)O)cc2[C@@H]2C=CC[C@H]12	Vaccinia pol inh 56
COc1ccc(Nc2cc(C(=O)N3CCc4ccccc4C3)c3ccccc3n2)c(OC)c1	none
Cc1ccc(CSc2nc3ccccc3c(=O)n2Cc2ccccc2)cc1	none
CCN(CC)CCOC(=O)C(c1ccccc1)c1ccccc1	none
COc1cc2nc(-n3nc(C)cc3C)n3nc(-c4ccccc4)nc3c2cc1OC	none
CC(C)OC(=O)NC1(C(F)(F)F)Oc2ccccc2O1	none
Cc1cc(N=Cc2cc(Cl)cc(Cl)c2O)no1	Vaccinia pol inh 56
CC1CC(C)CN(C(=O)C(Cc2ccccc2)NS(=O)(=O)c2cccc3nsnc23)C1 (configuration not stated)	none
CCOc1ccc(N)cc1OCC	none
O=C(CSCC(=O)c1ccc(-c2ccccc2)cc1)Nc1ccc2ccccc2c1	none
C/C(C=Nc1c(C)n(C)n(-c2ccccc2)c1=O)=C/c1ccccc1	none
Oc1ccc(Br)cc1C=NCC12CCC3CC(CC(C3)C1)C2	none
Cc1ccc(C)n1CCN1CCN(S(=O)(=O)c2ccccc2)CC1	none
N#Cc1c(N)n(CCN)c2nc3ccccc3nc12	Vaccinia pol inh 85
COc1ccc(-c2nc3ccccc3n2C(=O)c2ccccc2C(=O)O)cc1	none
CC(NC(=O)OCc1ccccc1)C(=O)Oc1ccc2c(=O)c(-c3ccc(F)cc3)coc2c1 (configuration not stated)	none
CC1=C(/C=C/C(C)=C/C=C/C(C)=C\C(=O)O)C(C)(C)CCC1	Vaccinia pol inh 29.0
CCCSc1ncc(Cl)c(C(=O)Nc2ccc(S(=O)(=O)Nc3nccs3)cc2)n1	none
CC1CC(C)CN(C(=O)c2sc3ccccc3c2Cl)C1 (configuration not stated)	none
N#Cc1c(-c2cccs2)cc(-c2ccc(C(=O)O)cc2)nc1SCc1cccs1	none
O/N=C/c1c(OCc2ccccc2)ccc2ccccc12	none
CC1(C)CC(NC(=O)NC(=O)c2c(F)cccc2F)CC(C)(C)N1	none
Cn1c(CSc2cc(C(F)(F)F)nc3ccccc23)nnc1SCC(=O)c1ccccc1	none
CCOC(=O)c1c(-c2ccccc2)csc1NC(=O)/C=C/c1ccco1	none
OCCN=c1cc(-c2ccccc2)oc2ccc(Cl)cc12	Vaccinia pol inh 41.3
c1ccc2nc3c(nc2c1)c1ccccc1n3CCN1CCOCC1	Vaccinia pol inh 65.3
O=C(NCC1CCCO1)c1cc2c(s1)CCC2 (configuration not stated)	none
CCOc1ccc2nc(SCC)[nH]c2c1	none
Nc1cccc(NC(=O)CCC(=O)O)c1	Vaccinia pol inh 72.1
Cn1c(-c2ccc3nc(-c4ccc(N)cc4)[nH]c3c2)nc2cc(N)ccc21	none
COc1cc2c(cc1OC)CN(C(=O)c1ccco1)CC2	none
COc1ccc(C2=NS(=O)(=O)N(C)C(C(=O)N3CCC(C)CC3)=C2)cc1OC	none
O=C(CC(SCc1ccc(Cl)cc1)C(=O)O)c1ccc(Cl)cc1 (configuration not stated)	none
CCCC(=O)Nc1cccc(N)c1	none
CSc1ccc(/C=C2\CC/C(=C\c3ccc(SC)cc3)C2=O)cc1	none
CC1=C(C(=O)Nc2ccccc2)C(c2ccccc2)C2=C(N1)c1ccccc1C2=O (configuration not stated)	none
O=C(O)COc1cccc(F)c1	none
O=C(CNC1=NCCC1)c1ccccc1	none
CN1C(=O)/C(=C/c2cn(CC(=O)O)c3ccccc23)c2ccccc21	Vaccinia pol inh 73.1
Cc1sc(/N=C/c2c[nH]c3ccccc23)c(C#N)c1C	none
Cc1cc(NC(=O)Cc2ccccc2)ccc1-c1cc2ccccc2oc1=O	none
CCNC(=S)Nc1c(C)cccc1C	none
CS[C@H](C)[C@H](OC(C)=O)C(=O)N(C)CCN(C)C (tested in a mixture with another compound)	Vaccinia pol inh 15
O=C1NC(=Nc2cccc(Cl)c2)S/C1=C/c1cccs1	none
CC1=CC(C)(C)N=C(Nc2nc(C)c3cc(C)cc(C)c3n2)N1	Vaccinia pol inh 50
Cc1cc(-c2ccccc2N)nc2ccccc12	none
C=CCn1cc(C(=O)NC2CCCC2)c(=O)c2cc(S(=O)(=O)N(CC)CC)ccc21	none
COC(=O)C(C(=O)OC)C(Nc1ccccc1)c1ccccc1 (configuration not stated)	Vaccinia pol inh 20.0

From PubChem
